High-throughput results: PubChem, Sanford-Burnham Center for Chemical Genomics
Mac1 fbg enh: CD11b/CD18-fibrinogen binding enhancement | activation, % at 10 µM | 0.07% of 93,000 active | P05107+P11215 | K562 CD11b/CD18 adhesion to fibrinogen, ATPlite luminescence;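 active = 10 µM primary screen giving 50% or more activity, confirmed by 40% or more on retest at that dose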
CYP2C9 inhib: inhibitors of human CYP2C9; AID 777; inhibition, % at 5 µM; 20% of 96,000 active; P11712; CYP2C9 Supersomes, luciferin-H conversion, luminescence;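 active = blocking of liver enzyme CYP2C9 beyond about 50% at 5 µM, limit read from the data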
Target sequence (P11712 whole entry, looked up): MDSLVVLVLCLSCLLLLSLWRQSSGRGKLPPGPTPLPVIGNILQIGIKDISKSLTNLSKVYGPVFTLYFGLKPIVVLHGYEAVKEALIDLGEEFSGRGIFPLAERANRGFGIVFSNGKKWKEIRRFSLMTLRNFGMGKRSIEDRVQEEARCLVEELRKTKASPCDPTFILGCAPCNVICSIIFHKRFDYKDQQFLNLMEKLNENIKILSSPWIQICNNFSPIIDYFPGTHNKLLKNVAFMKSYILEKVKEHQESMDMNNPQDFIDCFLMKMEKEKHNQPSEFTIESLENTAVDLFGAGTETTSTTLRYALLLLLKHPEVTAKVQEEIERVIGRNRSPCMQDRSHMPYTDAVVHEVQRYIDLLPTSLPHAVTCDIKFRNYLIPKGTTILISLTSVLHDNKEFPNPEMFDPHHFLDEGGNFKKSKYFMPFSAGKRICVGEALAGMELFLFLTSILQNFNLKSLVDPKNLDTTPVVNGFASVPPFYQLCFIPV
Mac1 fbg inh: inhibitors of human CD11b/CD18 binding to fibrinogen. inhibition, % at 10 µM. K562 CD11b/CD18 adhesion to fibrinogen, ATPlite luminescence; Mn2+ added to activate the integrin. 0.54% of 93,000 active;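 active = primary inhibition of 50% or more at 10 µM, then 40% or more on retest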
CYP2C19 act: cytochrome P450 2C19 (human) activation. 96,000 tested, under 10 active. P33261. recombinant CYP2C19, luciferin-H EGE luminescence; hits give high values; 0 = fully inhibited enzyme, 1 = untreated enzyme. AID 1025. activation factor at 5 µM;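 active = activation factor of at least 2 at 5 µM in the primary screen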;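 also: 0 = wells with 2.5 mM tranylcypromine and 1 = vehicle-only wells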
CYP2C19 inh: blocks human cytochrome P450 2C19; P33261; CYP2C19 Supersomes, luciferin-H EGE luminescence, 30 min; inhibition, % at 5 µM; 21% of 96,000 active; AID 778;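 active = CYP2C19 inhibition above a set limit at 5 µM in the primary screen, cut at about 50% in these data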;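 also: plate controls were negative control wells for no effect and 2.5 mM tranylcypromine positive control for full effect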
CYP2C9 activ: increases human cytochrome P450 2C9 activity; P11712; recombinant CYP2C9, luciferin-H conversion, luminescence; hits give high values; factor 1 = untreated enzyme, 0 = blocked; activation factor at 5 µM; 1.4% of 96,000 active;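 active = activation factor of 2 or more for CYP2C9 at a 5 µM dose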;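 also: 0 = sulfaphenazole-blocked wells and 1 = vehicle-only wells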
* marks the source's active call; other numbers are inactive results; nt = not tested or not shown. The list is not random: actives were taken first. Their share in the collection is about 28%.

SMILES | Mac1 fbg enh | CYP2C9 inhib | Mac1 fbg inh | CYP2C19 act | CYP2C19 inh | CYP2C9 activ
O=C(OC(C(=O)NCc1cccs1)c1ccc(F)cc1)c1ccco1 (configuration not stated) | -0.8 | 40.8 | -2.1 | 0.7 | 29.6 | 0.6
O=C(Nc1cccc(F)c1)C1CC(=O)N(c2ccc(Cl)cc2)C1 (configuration not stated) | -5.0 | 70.9* | -3.0 | 0.1 | 87.6* | 0.3
COc1ccc(/C=C(/C(=O)Nc2ccccc2C(=O)NC(C)C)c2ccccc2)cc1 | nt | 59.9* | nt | 0.6 | 43.4 | 0.4
COc1ccc(C)cc1NC(=O)Nc1ccccc1 | 4.2 | 15.6 | -20.4 | 0.7 | 29.1 | 0.8
CCc1ccccc1OCc1nnc(N)s1 | 0.6 | -25.8 | -6.0 | 0.6 | 35.4 | 1.3
O=C(Cc1cccs1)N1CCCC(c2nc3c(nnn3Cc3ccc(F)cc3)c(=O)[nH]2)C1 (configuration not stated) | -2.5 | 57.4* | 7.6 | 0.8 | 19.2 | 0.4
CC(=O)c1c(C)nc(-c2ccc(Cl)cc2)nc1N=CN(C)C | -6.4 | 51.4* | -22.3 | 0.6 | 36.7 | 0.5
CC1(C)CC(=O)CC(=Nc2ccc(C(=O)O)cc2)C1 | 1.8 | -12.0 | -10.1 | 1.1 | -9.5 | 1.1
Cc1cc(C)n2nc(C(=O)N/N=C/c3c4ccccc4cc4ccccc34)nc2n1 | 1.8 | nt | 7.7 | nt | nt | nt
COc1ccc(CCNc2oc(-c3ccc(C)cc3)nc2C#N)cc1OC | 1.5 | 50.0* | 11.6 | 1.1 | -12.2 | 0.5
COc1cccc(-n2cnnn2)c1 | 1.5 | -11.1 | 0.0 | 1.1 | -8.0 | 1.1
COCCNC(=O)c1onc(CSc2cc(C)cc(C)c2)c1C(=O)O | nt | 33.2 | nt | 0.8 | 17.4 | 0.7
CC(C)c1nc(SCC(=O)c2ccccc2)c2c(=O)n(C)c(=O)n(C)c2n1 | -1.8 | 8.9 | 8.7 | 1 | -2.0 | 0.9
O=[N+]([O-])c1ccc(N(c2ccccc2)c2ccccc2)cc1 | 1.8 | 50.7* | 17.1 | 0.7 | 26.5 | 0.5
CCOC(=O)C(NC(=O)OC(C)C)(Nc1nccs1)C(F)(F)F (configuration not stated) | 0.7 | -6.1 | -18.4 | 0.4 | 55.3* | 1.1
O=c1[nH]c(Cn2nnc(-c3ccccc3)n2)nc2scc(-c3ccccc3)c12 | -0.7 | 82.0* | -23.6 | 0.7 | 34.8 | 0.2
CCc1ccc(OCC(=O)NC(NC(=S)Nc2ccc(C)cc2C)C(Cl)(Cl)Cl)cc1 (configuration not stated) | 50.0* | 56.9* | -3.8 | 0.5 | 54.1* | 0.4
CC(C)[C@H](NC(=O)CCn1nnc2ccccc2c1=O)C(=O)O | -0.2 | -6.1 | -2.8 | 1 | -1.9 | 1.1
COC(=O)c1[nH]c2cccc(OC)c2c1NC(=O)CCN1CCC(C)CC1 | -3.8 | -3.5 | -9.0 | 1 | -1.3 | 1
CC(C)(C)c1ccc(C(=O)NC(Cc2ccccc2)C(=O)O)cc1 (configuration not stated) | nt | 8.2 | nt | 1 | 1.0 | 0.9
COc1ccc(S(=O)(=O)Nc2ccccc2C(=O)NC(C)C)cc1OC | -0.4 | -54.1 | -9.4 | 0.2 | 80.9* | 1.5
Cn1c(SCC(=O)Nc2cc(=O)n(C)c(=O)n2C)nnc1C12CC3CC(CC(C3)C1)C2 | 1.2 | -19.6 | 5.7 | 1.2 | -19.5 | 1.2
O=C(Nc1ccc(N2CCOCC2)cc1)c1cn2ccccc2n1 | nt | 33.8 | nt | 0.4 | 60.0* | 0.7
CCCOc1ccc(-c2cnc(N)s2)cc1 | -3.5 | 21.5 | 7.6 | 0.8 | 15.4 | 0.8
Brc1cccc(-c2cnc3n2CCCCC3)c1 | -4.5 | 6.6 | 36.8 | 0.2 | 82.9* | 0.9
SMILES | Mac1 fbg enh | CYP2C9 inhib | Mac1 fbg inh | CYP2C19 act | CYP2C19 inh | CYP2C9 activ
c1ccc(Oc2ccc(-n3cnnn3)cc2)cc1 | -1.5 | 42.7 | 6.3 | 0.2 | 82.1* | 0.6
CCCCCOC(=O)c1ccccc1C(=O)O | -2.2 | 20.3 | 3.4 | 0.9 | 9.4 | 0.8
CC(=O)Nc1nonc1NC(=O)CSC1=NCCS1 | -7.7 | 4.9 | 23.0 | 0.9 | 10.7 | 1
Cc1noc(C)c1CSCC(=O)N1CCN(c2ccc([N+](=O)[O-])cc2)CC1 | -4.4 | 9.9 | 30.9 | 1 | -4.0 | 0.9
Cc1cc(O)c2c(-c3ccccc3)cc(=O)oc2c1 | 2.6 | 75.6* | 16.8 | 0.5 | 52.4* | 0.2
NC(=O)c1cccc(S(=O)(=O)N2CCCCC2)c1 | -1.3 | -16.3 | -13.4 | 1 | 1.4 | 1.2
Cc1ccc(N(CC(=O)NC2CCCCCC2)S(=O)(=O)c2c(C)nn(C)c2C)cc1 | -0.9 | 34.8 | -5.5 | 0.6 | 41.6 | 0.7
Cc1noc(C)c1COC(=O)c1cc(F)c(F)cc1Cl | -2.0 | 55.0* | -6.4 | 0.2 | 76.8* | 0.4
Cc1cccc(NC(=O)CCS(=O)(=O)c2cccc3nsnc23)c1C | nt | -12.5 | nt | 0.9 | 8.8 | 1.1
COc1ccc(-c2[nH]ncc2-c2csc(C)n2)c(O)c1 | -1.5 | nt | 12.6 | nt | nt | nt
COc1ccccc1NC(=O)N1CCC(C(=O)c2ccc(F)cc2)CC1 | -2.3 | -237.4 | 8.6 | 0.7 | 32.0 | 3.4*
N#C/C(=C\c1ccccc1)c1nc2ncccc2[nH]1 | nt | 66.0* | nt | 0.8 | 15.7 | 0.3
CS(=O)(=O)c1ccccc1COC(=O)Nc1ccc(Cl)cc1 | nt | -1.4 | nt | 0.3 | 69.4* | 1
O=C(c1ccc(F)cc1)N1CCN(c2cc(N3CCCCC3)c(F)cc2[N+](=O)[O-])CC1 | -1.2 | 85.7* | -26.3 | 0.1 | 94.9* | 0.1
O=C(COc1ccccc1)Nc1ccccc1C(=O)NCc1ccco1 | -2.4 | 63.5* | 4.0 | 0.4 | 58.3* | 0.4
Clc1ccc(COc2ccccc2CNCc2cccnc2)cc1 | -4.3 | 95.2* | 2.0 | 0 | 97.1* | 0
CC12CC(NC(=O)N1CCc1ccccc1)c1ccccc1O2 (configuration not stated) | -4.3 | 28.7 | 1.3 | 0.2 | 78.7* | 0.7
N=c1c[n+](-c2ccc(Cl)cc2)[n-]o1 | -6.2 | -6.6 | 18.2 | 1 | 2.6 | 1.1
COc1ccc(-n2nc(C(=O)NCC(=O)NCc3ccco3)c3ccccc3c2=O)c(OC)c1 | -4.1 | 72.5* | -7.4 | 1.3 | -28.0 | 0.3
CC(C)N(Cc1nc(-c2ccc(Cl)cc2)no1)C(=O)C12CC3CC(CC(C3)C1)C2 | 3.5 | 4.0 | -14.1 | 1 | 1.6 | 1
Cc1onc(-c2ccccc2Cl)c1C(=O)N1CCN(C(=O)c2ccco2)CC1 | -1.3 | 16.4 | -20.3 | 0.9 | 11.5 | 0.8
Cc1cc(S(=O)(=O)N2CCN(Cc3ccccc3)CC2)c(C)s1 | 3.5 | 61.9* | -10.1 | 0 | 98.6* | 0.4
CC1CCCCN1Cc1cnc(Cl)s1 (configuration not stated) | 1.8 | -4.7 | 35.9 | 0.7 | 27.7 | 1
CCOC(=O)COc1ccc(Br)cc1C1NC(=O)NC(C)=C1C(=O)NCc1ccccc1 (configuration not stated) | nt | 82.7* | nt | 1 | -0.2 | 0.2
COc1ccc2cc(C3(C)NC(=O)N(CC(=O)Nc4c(C)n(C)n(-c5ccccc5)c4=O)C3=O)ccc2c1 (configuration not stated) | 1.3 | nt | -1.4 | nt | nt | nt
O=C(CCNC(=O)c1ccccc1Cl)Nc1ccc2c(c1)OCO2 | -2.6 | 95.6* | 19.5 | 0.4 | 59.4* | 0
O=C(Cn1c2c(sc1=O)C1c3ccccc3OCC1CS2)Nc1ccc(Cl)cc1 (configuration not stated) | 13.4 | nt | 17.9 | nt | nt | nt
